Results published in ChEMBL document CHEMBL1961873, “Compounds: GSK PKIS; Assays: Nanosyn kinase panel” (2012).

How the values were obtained:
[1] = molecular target: Protein kinase C gamma type (Homo sapiens) (UniProt P05129); conditions: at 1 µM;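 further: each value is an averaged percent inhibition of the enzyme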
[2] = molecular target: T1, Protein kinase C iota type (Homo sapiens) (UniProt P41743); conditions: at 0.1 µM
T1 sequence (whole entry): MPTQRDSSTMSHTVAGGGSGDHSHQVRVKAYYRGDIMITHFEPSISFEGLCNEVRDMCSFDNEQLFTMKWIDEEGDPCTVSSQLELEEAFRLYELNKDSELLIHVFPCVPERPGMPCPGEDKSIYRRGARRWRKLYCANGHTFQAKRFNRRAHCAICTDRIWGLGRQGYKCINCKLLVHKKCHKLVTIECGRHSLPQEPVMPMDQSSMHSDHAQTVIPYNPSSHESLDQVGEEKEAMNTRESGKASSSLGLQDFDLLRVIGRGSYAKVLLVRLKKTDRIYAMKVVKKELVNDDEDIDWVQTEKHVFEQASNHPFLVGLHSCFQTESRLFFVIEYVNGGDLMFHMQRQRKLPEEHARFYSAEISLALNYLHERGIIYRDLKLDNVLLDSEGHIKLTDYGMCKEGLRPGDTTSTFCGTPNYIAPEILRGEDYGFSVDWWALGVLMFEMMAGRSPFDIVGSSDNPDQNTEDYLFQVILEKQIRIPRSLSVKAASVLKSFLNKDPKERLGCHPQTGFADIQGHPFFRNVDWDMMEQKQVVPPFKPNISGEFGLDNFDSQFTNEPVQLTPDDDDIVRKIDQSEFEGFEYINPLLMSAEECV

[3] = molecular target: T1, Protein kinase C iota type (Homo sapiens); conditions: at 1 µM
[4] = molecular target: Protein kinase C theta type (Homo sapiens) (UniProt Q04759); conditions: at 0.1 µM
Protein kinase C theta type (Homo sapiens), sequence (Q04759 whole entry, looked up): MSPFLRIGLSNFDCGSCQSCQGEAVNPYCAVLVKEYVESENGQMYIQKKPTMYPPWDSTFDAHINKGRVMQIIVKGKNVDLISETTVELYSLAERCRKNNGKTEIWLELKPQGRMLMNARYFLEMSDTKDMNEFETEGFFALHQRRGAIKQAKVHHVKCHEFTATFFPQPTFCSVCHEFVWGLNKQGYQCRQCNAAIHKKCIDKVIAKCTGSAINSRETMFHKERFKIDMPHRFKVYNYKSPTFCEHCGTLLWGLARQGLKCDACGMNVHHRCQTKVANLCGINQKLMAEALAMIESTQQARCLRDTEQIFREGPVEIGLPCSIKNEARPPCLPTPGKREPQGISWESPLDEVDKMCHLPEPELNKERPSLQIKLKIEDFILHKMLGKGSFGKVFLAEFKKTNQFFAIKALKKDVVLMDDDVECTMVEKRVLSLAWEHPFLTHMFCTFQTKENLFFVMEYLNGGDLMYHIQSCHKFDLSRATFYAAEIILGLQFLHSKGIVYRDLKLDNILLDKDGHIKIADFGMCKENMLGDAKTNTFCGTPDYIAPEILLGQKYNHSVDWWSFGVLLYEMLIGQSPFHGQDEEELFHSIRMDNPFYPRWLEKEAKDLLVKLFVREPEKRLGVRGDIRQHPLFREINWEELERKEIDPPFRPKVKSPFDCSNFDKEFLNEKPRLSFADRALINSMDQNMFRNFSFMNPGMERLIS

[5] = molecular target: Protein kinase C theta type (Homo sapiens) (UniProt Q04759); conditions: at 1 µM
[6] = molecular target: Protein kinase C beta type (Homo sapiens) (UniProt P05771); conditions: at 0.1 µM
Protein kinase C beta type (Homo sapiens), sequence (P05771 2-671 limits assumed): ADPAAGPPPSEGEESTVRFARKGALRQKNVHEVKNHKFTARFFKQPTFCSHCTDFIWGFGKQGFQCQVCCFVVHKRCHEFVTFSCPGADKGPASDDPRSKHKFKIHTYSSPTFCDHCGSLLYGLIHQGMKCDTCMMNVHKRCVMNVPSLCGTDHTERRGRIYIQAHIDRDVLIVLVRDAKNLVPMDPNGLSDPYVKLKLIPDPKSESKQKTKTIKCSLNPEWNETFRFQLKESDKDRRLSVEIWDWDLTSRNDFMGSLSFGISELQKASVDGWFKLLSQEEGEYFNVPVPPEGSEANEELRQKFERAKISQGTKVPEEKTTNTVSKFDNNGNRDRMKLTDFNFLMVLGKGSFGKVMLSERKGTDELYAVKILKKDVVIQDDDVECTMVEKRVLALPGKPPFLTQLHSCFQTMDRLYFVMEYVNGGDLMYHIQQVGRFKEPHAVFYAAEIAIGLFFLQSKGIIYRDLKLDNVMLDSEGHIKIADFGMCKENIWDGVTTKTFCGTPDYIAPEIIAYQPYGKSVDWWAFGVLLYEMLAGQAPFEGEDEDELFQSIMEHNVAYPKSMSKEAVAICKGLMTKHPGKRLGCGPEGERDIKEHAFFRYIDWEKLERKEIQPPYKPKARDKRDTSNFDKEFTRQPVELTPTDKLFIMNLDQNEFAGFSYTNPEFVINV

[7] = molecular target: Protein kinase C beta type (Homo sapiens) (UniProt P05771); conditions: at 1 µM
[8] = molecular target: T2, Serine/threonine-protein kinase D1 (Homo sapiens) (UniProt Q15139); conditions: at 0.1 µM
T2 sequence (whole entry): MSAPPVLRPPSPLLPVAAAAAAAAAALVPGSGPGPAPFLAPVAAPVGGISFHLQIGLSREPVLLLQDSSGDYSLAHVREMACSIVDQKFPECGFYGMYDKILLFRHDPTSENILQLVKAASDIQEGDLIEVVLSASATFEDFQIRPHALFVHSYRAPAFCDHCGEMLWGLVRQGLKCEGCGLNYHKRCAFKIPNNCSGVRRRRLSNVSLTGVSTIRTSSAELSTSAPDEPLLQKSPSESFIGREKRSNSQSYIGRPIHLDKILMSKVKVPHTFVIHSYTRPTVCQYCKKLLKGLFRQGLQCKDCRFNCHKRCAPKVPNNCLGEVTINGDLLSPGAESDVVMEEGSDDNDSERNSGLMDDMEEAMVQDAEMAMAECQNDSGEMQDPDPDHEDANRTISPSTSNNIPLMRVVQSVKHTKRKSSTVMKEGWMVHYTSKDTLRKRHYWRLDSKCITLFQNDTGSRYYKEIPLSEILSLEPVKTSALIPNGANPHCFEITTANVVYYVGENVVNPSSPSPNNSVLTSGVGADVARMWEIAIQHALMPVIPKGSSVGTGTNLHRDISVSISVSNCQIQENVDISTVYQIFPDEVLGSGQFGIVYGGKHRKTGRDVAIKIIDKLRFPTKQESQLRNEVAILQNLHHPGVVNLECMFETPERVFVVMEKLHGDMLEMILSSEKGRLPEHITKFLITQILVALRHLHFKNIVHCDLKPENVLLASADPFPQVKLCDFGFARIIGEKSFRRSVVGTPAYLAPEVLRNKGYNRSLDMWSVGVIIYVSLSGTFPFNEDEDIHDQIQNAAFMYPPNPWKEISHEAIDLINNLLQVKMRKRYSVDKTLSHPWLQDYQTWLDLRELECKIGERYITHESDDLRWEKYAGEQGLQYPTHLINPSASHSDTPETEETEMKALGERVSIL

[9] = molecular target: T2, Serine/threonine-protein kinase D1 (Homo sapiens); conditions: at 1 µM
[10] = molecular target: T3, Serine/threonine-protein kinase D2 (Homo sapiens) (UniProt Q9BZL6); conditions: at 0.1 µM
T3 sequence (whole entry): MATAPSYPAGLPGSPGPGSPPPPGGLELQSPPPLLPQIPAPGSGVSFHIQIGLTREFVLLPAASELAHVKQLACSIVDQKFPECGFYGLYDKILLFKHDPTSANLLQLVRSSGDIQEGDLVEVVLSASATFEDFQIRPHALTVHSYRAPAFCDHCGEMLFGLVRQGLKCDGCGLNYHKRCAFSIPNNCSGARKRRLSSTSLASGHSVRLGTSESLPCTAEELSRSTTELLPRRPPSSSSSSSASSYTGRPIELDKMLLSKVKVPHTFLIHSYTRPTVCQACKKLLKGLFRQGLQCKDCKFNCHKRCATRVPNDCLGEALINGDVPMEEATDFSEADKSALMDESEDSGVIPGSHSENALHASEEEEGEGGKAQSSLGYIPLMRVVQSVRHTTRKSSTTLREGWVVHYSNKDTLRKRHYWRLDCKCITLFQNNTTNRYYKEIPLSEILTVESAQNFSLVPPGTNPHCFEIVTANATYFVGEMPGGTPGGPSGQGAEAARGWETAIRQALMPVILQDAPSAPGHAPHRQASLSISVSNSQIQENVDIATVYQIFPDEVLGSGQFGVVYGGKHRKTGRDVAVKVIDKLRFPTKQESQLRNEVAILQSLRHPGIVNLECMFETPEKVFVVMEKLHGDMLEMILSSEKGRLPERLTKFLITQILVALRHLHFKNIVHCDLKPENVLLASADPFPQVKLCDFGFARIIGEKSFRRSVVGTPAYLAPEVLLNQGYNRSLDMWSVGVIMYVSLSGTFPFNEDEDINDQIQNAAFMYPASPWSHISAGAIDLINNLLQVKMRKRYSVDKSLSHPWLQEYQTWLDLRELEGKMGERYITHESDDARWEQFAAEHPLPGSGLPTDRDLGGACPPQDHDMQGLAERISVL

[11] = molecular target: T3, Serine/threonine-protein kinase D2 (Homo sapiens); conditions: at 1 µM
[12] = molecular target: T4, Serine/threonine-protein kinase D3 (Homo sapiens) (UniProt O94806); conditions: at 0.1 µM
T4 sequence (whole entry): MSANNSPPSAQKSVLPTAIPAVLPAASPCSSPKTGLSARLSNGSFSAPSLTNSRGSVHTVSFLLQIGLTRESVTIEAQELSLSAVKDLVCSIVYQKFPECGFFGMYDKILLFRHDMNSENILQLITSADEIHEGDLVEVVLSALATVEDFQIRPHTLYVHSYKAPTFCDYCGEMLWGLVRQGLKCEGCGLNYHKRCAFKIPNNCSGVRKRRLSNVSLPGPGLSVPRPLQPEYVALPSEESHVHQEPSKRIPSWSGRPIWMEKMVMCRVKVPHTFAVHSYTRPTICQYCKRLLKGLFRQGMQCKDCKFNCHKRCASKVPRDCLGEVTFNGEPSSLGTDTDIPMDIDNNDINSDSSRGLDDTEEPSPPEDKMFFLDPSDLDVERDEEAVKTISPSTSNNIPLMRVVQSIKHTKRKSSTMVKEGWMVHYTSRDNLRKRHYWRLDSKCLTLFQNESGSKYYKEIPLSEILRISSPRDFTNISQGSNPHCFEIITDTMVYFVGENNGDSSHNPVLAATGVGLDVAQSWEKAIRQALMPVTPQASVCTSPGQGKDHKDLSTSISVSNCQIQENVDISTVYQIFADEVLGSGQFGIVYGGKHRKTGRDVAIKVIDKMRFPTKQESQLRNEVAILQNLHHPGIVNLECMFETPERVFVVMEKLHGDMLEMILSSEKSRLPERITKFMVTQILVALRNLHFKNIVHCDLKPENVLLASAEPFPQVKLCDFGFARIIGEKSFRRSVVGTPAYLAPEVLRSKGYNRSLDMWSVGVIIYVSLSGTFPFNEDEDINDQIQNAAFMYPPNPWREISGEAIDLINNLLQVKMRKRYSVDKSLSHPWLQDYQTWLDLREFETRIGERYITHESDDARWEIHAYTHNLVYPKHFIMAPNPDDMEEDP

[13] = molecular target: T4, Serine/threonine-protein kinase D3 (Homo sapiens); conditions: at 1 µM
[14] = molecular target: T5, cGMP-dependent protein kinase 1 (Homo sapiens) (UniProt Q13976); conditions: at 0.1 µM
T5 sequence (whole entry): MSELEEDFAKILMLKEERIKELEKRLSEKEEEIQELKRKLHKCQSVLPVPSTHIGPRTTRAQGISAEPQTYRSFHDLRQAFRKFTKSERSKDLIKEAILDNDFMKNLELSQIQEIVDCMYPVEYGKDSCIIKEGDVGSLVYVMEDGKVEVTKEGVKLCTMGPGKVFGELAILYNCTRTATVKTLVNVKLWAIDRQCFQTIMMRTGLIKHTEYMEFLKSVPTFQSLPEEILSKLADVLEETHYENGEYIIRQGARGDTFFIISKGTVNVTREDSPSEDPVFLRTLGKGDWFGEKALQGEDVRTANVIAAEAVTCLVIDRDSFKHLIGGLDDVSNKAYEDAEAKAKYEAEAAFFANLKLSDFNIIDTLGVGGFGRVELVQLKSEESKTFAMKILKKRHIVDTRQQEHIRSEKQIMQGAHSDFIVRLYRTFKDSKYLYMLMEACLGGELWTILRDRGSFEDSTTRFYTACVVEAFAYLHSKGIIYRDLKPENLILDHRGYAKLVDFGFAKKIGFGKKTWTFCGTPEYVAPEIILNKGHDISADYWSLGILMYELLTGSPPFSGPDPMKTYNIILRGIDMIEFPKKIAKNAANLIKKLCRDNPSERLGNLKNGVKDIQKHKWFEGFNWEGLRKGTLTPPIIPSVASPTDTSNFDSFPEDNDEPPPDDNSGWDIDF

[15] = molecular target: T5, cGMP-dependent protein kinase 1 (Homo sapiens); conditions: at 1 µM
[16] = molecular target: T6, cGMP-dependent protein kinase 2 (Homo sapiens) (UniProt Q13237); conditions: at 0.1 µM
T6 sequence (whole entry): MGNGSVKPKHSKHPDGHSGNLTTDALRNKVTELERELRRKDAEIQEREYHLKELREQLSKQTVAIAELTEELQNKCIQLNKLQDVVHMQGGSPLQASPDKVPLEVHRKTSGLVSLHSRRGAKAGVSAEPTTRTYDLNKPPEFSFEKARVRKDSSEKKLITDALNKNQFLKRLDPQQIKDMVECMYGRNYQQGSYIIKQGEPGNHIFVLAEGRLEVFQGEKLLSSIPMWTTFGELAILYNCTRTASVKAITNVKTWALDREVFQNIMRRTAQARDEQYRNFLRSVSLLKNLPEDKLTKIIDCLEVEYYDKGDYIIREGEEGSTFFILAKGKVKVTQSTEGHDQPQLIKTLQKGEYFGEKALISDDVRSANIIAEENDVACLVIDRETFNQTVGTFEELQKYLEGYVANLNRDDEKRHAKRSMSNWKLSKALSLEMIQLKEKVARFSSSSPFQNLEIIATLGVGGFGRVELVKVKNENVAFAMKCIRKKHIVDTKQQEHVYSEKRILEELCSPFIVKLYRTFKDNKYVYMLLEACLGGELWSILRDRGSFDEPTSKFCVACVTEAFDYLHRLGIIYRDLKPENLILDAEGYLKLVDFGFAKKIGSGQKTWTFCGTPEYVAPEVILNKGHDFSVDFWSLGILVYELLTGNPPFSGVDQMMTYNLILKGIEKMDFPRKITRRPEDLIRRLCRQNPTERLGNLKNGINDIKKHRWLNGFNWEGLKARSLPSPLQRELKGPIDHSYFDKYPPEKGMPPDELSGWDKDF

[17] = molecular target: T6, cGMP-dependent protein kinase 2 (Homo sapiens); conditions: at 1 µM
[18] = molecular target: T7, cAMP-dependent protein kinase catalytic subunit PRKX (Homo sapiens) (UniProt P51817); conditions: at 0.1 µM
T7 sequence (whole entry): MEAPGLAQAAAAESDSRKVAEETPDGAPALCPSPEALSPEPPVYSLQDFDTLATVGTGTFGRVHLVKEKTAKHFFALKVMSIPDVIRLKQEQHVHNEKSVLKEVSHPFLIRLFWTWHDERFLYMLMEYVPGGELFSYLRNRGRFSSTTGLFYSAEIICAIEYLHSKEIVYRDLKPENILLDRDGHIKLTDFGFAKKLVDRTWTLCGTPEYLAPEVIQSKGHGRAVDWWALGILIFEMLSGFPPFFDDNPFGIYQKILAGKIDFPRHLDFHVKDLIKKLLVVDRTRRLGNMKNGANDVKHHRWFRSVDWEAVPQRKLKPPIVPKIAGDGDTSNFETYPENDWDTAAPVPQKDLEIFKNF

[19] = molecular target: T7, cAMP-dependent protein kinase catalytic subunit PRKX (Homo sapiens); conditions: at 1 µM
[20] = molecular target: Rho-associated protein kinase 1 (Homo sapiens) (UniProt Q13464); conditions: at 0.1 µM;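 further: values are mean percent inhibition of ROCK1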
Rho-associated protein kinase 1 (Homo sapiens), sequence (Q13464 2-1354 limits assumed): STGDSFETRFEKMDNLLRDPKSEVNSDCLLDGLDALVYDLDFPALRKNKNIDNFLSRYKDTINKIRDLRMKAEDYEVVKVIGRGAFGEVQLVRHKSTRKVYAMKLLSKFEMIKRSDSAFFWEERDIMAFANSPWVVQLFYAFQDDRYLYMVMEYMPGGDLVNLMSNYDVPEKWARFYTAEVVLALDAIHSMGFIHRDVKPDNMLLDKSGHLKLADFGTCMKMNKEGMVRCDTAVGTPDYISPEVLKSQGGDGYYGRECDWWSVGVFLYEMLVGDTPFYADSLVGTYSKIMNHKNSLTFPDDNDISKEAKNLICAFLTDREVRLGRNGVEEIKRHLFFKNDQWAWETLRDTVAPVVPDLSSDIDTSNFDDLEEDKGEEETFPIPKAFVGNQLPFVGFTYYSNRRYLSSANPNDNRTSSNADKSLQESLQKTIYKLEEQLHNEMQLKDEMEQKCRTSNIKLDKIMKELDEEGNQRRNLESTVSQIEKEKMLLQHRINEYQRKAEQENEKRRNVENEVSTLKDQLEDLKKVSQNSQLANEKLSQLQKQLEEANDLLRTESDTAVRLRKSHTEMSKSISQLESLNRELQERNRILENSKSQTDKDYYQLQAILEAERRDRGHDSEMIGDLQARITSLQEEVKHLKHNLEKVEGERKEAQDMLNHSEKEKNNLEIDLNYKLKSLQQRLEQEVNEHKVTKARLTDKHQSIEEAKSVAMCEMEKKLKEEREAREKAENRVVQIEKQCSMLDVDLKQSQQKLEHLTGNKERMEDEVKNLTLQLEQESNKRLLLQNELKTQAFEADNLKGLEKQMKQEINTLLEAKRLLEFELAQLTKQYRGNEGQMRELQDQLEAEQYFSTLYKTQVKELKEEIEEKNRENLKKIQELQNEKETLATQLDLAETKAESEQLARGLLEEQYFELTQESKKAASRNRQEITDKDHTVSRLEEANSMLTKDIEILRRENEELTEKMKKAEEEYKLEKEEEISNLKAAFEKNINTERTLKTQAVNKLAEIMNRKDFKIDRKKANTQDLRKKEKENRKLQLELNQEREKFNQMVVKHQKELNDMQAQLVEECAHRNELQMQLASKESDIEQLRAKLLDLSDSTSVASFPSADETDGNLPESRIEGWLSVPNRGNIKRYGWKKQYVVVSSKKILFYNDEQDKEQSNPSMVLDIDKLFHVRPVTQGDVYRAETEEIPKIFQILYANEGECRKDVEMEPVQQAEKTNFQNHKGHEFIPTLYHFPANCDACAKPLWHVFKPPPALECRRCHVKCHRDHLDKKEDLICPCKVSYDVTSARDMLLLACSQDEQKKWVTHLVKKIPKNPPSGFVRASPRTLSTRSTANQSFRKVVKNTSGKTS

SMILES: CCS(=O)(=O)c1ccc(OC)c(Nc2nccc(N(C)c3ccc4c(C)n[nH]c4c3)n2)c1
- inhibition [1]: 3.15%
- inhibition [2]: 2.77%
- inhibition [3]: 2.66%
- inhibition [4]: 2.68%
- inhibition [5]: 2.9%
- inhibition [6]: 1.61%
- inhibition [7]: 2.71%
- inhibition [8]: 4.99%
- inhibition [9]: 6.33%
- inhibition [10]: 4.18%
- inhibition [11]: 3.25%
- inhibition [12]: 4.79%
- inhibition [13]: 4.86%
- inhibition [14]: 4.43%
- inhibition [15]: 2.44%
- inhibition [16]: 2.68%
- inhibition [17]: 3.13%
- inhibition [18]: 2.11%
- inhibition [19]: 2.47%
- inhibition [20]: 1.77%

SMILES: Nc1nccc(-c2c(-c3ccc(F)cc3)nn3cc(C(F)(F)F)ccc23)n1
- inhibition [1]: -0.26%
- inhibition [2]: -0.75%
- inhibition [3]: -1.18%
- inhibition [4]: -0.19%
- inhibition [5]: -0.16%
- inhibition [6]: -0.91%
- inhibition [7]: 2.07%
- inhibition [8]: 0.77%
- inhibition [9]: 3.05%
- inhibition [10]: 1.62%
- inhibition [11]: 3.04%
- inhibition [12]: 0.99%
- inhibition [13]: 3.75%
- inhibition [14]: -0.61%
- inhibition [15]: -0.49%
- inhibition [16]: -0.17%
- inhibition [17]: -0.08%
- inhibition [18]: 0.72%
- inhibition [19]: -0.61%
- inhibition [20]: -0.4%

SMILES: C[C@@H](Oc1cc(-n2cnc3ccc(OCC4CCN(C)CC4)cc32)sc1C(N)=O)c1ccccc1C(F)(F)F
- inhibition [1]: 7.81%
- inhibition [2]: -1.38%
- inhibition [3]: 0.4%
- inhibition [4]: 2.09%
- inhibition [5]: 19.4%
- inhibition [6]: 2.07%
- inhibition [7]: 18.8%
- inhibition [8]: -0.56%
- inhibition [9]: 12.1%
- inhibition [10]: 2.29%
- inhibition [11]: 22.1%
- inhibition [12]: -0.13%
- inhibition [13]: 16.9%
- inhibition [14]: -2.23%
- inhibition [15]: 0.25%
- inhibition [16]: -1.61%
- inhibition [17]: 0.31%
- inhibition [18]: -0.03%
- inhibition [19]: -1.15%
- inhibition [20]: 0.29%
